Records with an inconclusive call do not appear. Values without a mark were called inactive. Calls come from the whole dose curve; as a rule, active = well fitted cell-killing curve with a large enough effect; inconclusive = small, poorly fitted or top-dose-only effect; inactive = flat fitted curve, though single readings scatter.
experiment: Cell Viability - LYMP2-011 (AID 969); settings: LYMP2-011 lymphoblastoid cells viability; series mostly up to 92.2 µM; viability change, negative = cytotoxic: at the top concentration;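 note: cells exposed to compound for 24 hours; 0% = DMSO only and full inhibition = 92 µM tetraoctylammonium bromide; nearly all actives have a fitted effect of over 60% in size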
In short: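 Cells seeded at 2500 per well rest 5 hr before compound addition, then incubate 24 hr at 37 C. CellTiter-Glo reagent is added for 30 min at room temperature before luminescence detection.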

Row | SMILES | viability change, negative = cytotoxic
1 | COc1ccc(O)cc1 | 4.8%
2 | CCN(CC)C(=O)c1cccc(C)c1 | 0.888%
3 | CC(=O)Nc1ccccc1 | 2.19%
4 | O=C1C(c2[nH]c3ccccc3c2O)=Nc2ccccc21 | -7.23%
5 | CCCC(O)C(CC)CO (stereo not given) | -1.83%
6 | Cc1cc(=O)[nH]c(=S)[nH]1 | -9.55%
7 | CC(=O)Nc1ccc(C(=O)O)cc1 | 6.92%
8 | CCCCCCCC(=O)OCC(COC(=O)CCCCCCC)OC(=O)CCCCCCC | -0.706%
9 | O=C(O)CCCCC1CCSS1 (stereo not given) | -0.402%
10 | Cc1cc(C)nc(NS(=O)(=O)c2ccc(N)cc2)n1 | 2.89%
11 | CC1CC(OC(=O)c2ccccc2O)CC(C)(C)C1 (stereo not given) | -4.27%
12 | Cc1c(N(C)C)c(=O)n(-c2ccccc2)n1C | -0.86%
13 | O=C(c1ccccc1)C(O)c1ccccc1 (stereo not given) | -3.2%
14 | C=CCNC(N)=S | 1.51%
15 | FC(F)(F)C(Cl)Br (stereo not given) | 3.13%
16 | CC(=O)OCC(COC(C)=O)OC(C)=O | -1.38%
17 | Nc1ccc(S(=O)(=O)c2ccc(N)cc2)cc1 | -0.594%
18 | CC(=O)Nc1cccc(O)c1 | -0.51%
19 | CC(=O)NS(=O)(=O)c1ccc(N)cc1 | -4.32%
20 | CCCCCC(N)=O | -3.42%
21 | CCCCOC(=O)c1ccc(N)cc1 | -1.99%

experiment: Cell Viability - LYMP2-015 (AID 971); settings: LYMP2-015 lymphoblastoid cell viability; series mostly up to 92.2 µM; activity change, negative = lower viability: at the top concentration;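 note: 0% = DMSO only and full effect = 92 µM tetraoctylammonium bromide; nearly all actives have a fitted effect of over 55% in size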
In short: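 AC50 values reflect Hill-model fits of ATP-based luminescence (CellTiter-Glo) from a human lymphoblastoid line, 2500 cells/well, treated 24 hr at 37 C.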

Row | SMILES | activity change, negative = lower viability
22 | COc1ccc(O)cc1 | -8.8%
23 | CCN(CC)C(=O)c1cccc(C)c1 | -10.9%
24 | CC(=O)Nc1ccccc1 | -15%
25 | O=C1C(c2[nH]c3ccccc3c2O)=Nc2ccccc21 | -19.1%
26 | CCCC(O)C(CC)CO (stereo not given) | -9.83%
27 | Cc1cc(=O)[nH]c(=S)[nH]1 | -27.7%
28 | CCCCCCCC(=O)OCC(COC(=O)CCCCCCC)OC(=O)CCCCCCC | -18.9%
29 | O=C(O)CCCCC1CCSS1 (stereo not given) | -2.52%
30 | Cc1cc(C)nc(NS(=O)(=O)c2ccc(N)cc2)n1 | 5.25%
31 | CC1CC(OC(=O)c2ccccc2O)CC(C)(C)C1 (stereo not given) | -7.96%
32 | Cc1c(N(C)C)c(=O)n(-c2ccccc2)n1C | -7.88%
33 | O=C(c1ccccc1)C(O)c1ccccc1 (stereo not given) | -6.08%
34 | C=CCNC(N)=S | -12.1%
35 | FC(F)(F)C(Cl)Br (stereo not given) | -12.8%
36 | CC(=O)OCC(COC(C)=O)OC(C)=O | -9.63%
37 | Nc1ccc(S(=O)(=O)c2ccc(N)cc2)cc1 | 7.21%
38 | CC(=O)Nc1cccc(O)c1 | -10.1%
39 | CC(=O)NS(=O)(=O)c1ccc(N)cc1 | -12.2%
40 | CCCCCC(N)=O | -5.87%
41 | CCCCOC(=O)c1ccc(N)cc1 | 0.827%

experiment: Cell Viability - LYMP2-017 (AID 972); settings: LYMP2-017 lymphoblastoid cell viability; series mostly up to 92.2 µM; activity change, negative = cytotoxicity: at the top concentration;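 note: cells exposed to compound for 24 hours at 37 °C; % is set by controls: 0 for no effect and ±100 for the full control effect; nearly all actives have a fitted effect of over 55% in size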
In short: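 In this qHTS format, lymphoblastoid cells in complete medium receive test compound for a day at 37 C before ATP content is quantified by luciferase luminescence. Reported AC50 figures come from standard Hill-equation curve fitting.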

Row | SMILES | activity change, negative = cytotoxicity
42 | COc1ccc(O)cc1 | 2.75%
43 | CCN(CC)C(=O)c1cccc(C)c1 | -11%
44 | CC(=O)Nc1ccccc1 | -6.67%
45 | O=C1C(c2[nH]c3ccccc3c2O)=Nc2ccccc21 | -11.8%
46 | CCCC(O)C(CC)CO (stereo not given) | -2.94%
47 | Cc1cc(=O)[nH]c(=S)[nH]1 | -28.7%
48 | CC(=O)Nc1ccc(C(=O)O)cc1 | 0.789%
49 | CCCCCCCC(=O)OCC(COC(=O)CCCCCCC)OC(=O)CCCCCCC | -8.75%
50 | O=C(O)CCCCC1CCSS1 (stereo not given) | -2.05%
51 | Cc1cc(C)nc(NS(=O)(=O)c2ccc(N)cc2)n1 | -18.6%
52 | CC1CC(OC(=O)c2ccccc2O)CC(C)(C)C1 (stereo not given) | -6.15%
53 | Cc1c(N(C)C)c(=O)n(-c2ccccc2)n1C | -5.84%
54 | O=C(c1ccccc1)C(O)c1ccccc1 (stereo not given) | -12.7%
55 | C=CCNC(N)=S | -8.23%
56 | FC(F)(F)C(Cl)Br (stereo not given) | -2.56%
57 | CC(=O)OCC(COC(C)=O)OC(C)=O | -3.55%
58 | Nc1ccc(S(=O)(=O)c2ccc(N)cc2)cc1 | -2.74%
59 | CC(=O)Nc1cccc(O)c1 | -2.64%
60 | CC(=O)NS(=O)(=O)c1ccc(N)cc1 | -7.28%
61 | CCCCCC(N)=O | 1.93%
62 | CCCCOC(=O)c1ccc(N)cc1 | -15.2%

experiment: Cell Viability - LYMP2-019 (AID 973); settings: LYMP2-019 lymphoblastoid cell line viability; series mostly up to 92.2 µM; activity change, negative = cytotoxicity: at the top concentration;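 note: cells exposed to compound for 24 h at 37 °C; 0% = DMSO alone and full effect = 92 µM tetraoctylammonium bromide; nearly all actives have a fitted effect of over 55% in size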
In short: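 AC50 values come from Hill-equation modelling of qHTS concentration-response curves, where viability is measured as luciferase-based ATP luminescence in the lymphoblastoid line after 24 hr compound exposure in complete culture medium.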

Row | SMILES | activity change, negative = cytotoxicity
63 | COc1ccc(O)cc1 | -2.06%
64 | CCN(CC)C(=O)c1cccc(C)c1 | -2.99%
65 | CC(=O)Nc1ccccc1 | -2.24%
66 | O=C1C(c2[nH]c3ccccc3c2O)=Nc2ccccc21 | -8.57%
67 | CCCC(O)C(CC)CO (stereo not given) | -0.713%
68 | Cc1cc(=O)[nH]c(=S)[nH]1 | -3.6%
69 | CC(=O)Nc1ccc(C(=O)O)cc1 | -5.77%
70 | CCCCCCCC(=O)OCC(COC(=O)CCCCCCC)OC(=O)CCCCCCC | -5.39%
71 | O=C(O)CCCCC1CCSS1 (stereo not given) | -5.94%
72 | Cc1cc(C)nc(NS(=O)(=O)c2ccc(N)cc2)n1 | -1.36%
73 | CC1CC(OC(=O)c2ccccc2O)CC(C)(C)C1 (stereo not given) | 2.24%
74 | Cc1c(N(C)C)c(=O)n(-c2ccccc2)n1C | -0.714%
75 | O=C(c1ccccc1)C(O)c1ccccc1 (stereo not given) | -18.1%
76 | C=CCNC(N)=S | -7.62%
77 | FC(F)(F)C(Cl)Br (stereo not given) | -2.59%
78 | CC(=O)OCC(COC(C)=O)OC(C)=O | -3.64%
79 | Nc1ccc(S(=O)(=O)c2ccc(N)cc2)cc1 | 0.046%
80 | CC(=O)Nc1cccc(O)c1 | -3.25%
81 | CC(=O)NS(=O)(=O)c1ccc(N)cc1 | -4.94%
82 | CCCCCC(N)=O | -9.99%
83 | CCCCOC(=O)c1ccc(N)cc1 | 0.676%

experiment: Cell Viability - LYMP2-021 (AID 974); settings: LYMP2-021 lymphoblastoid cells viability; series mostly up to 92.2 µM; activity change, negative = cytotoxicity: at the top concentration;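 note: compound exposure lasts 24 hours at 37 °C; % is set by controls: 0 for no effect and ±100 for the full control effect; nearly all actives have a fitted effect of over 55% in size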
In short: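 In qHTS format, compounds are tested against 2500 lymphoblastoid cells per well for 24 h; viable cell number is inferred from ATP-driven luciferase light, and Hill-equation fitting yields AC50 values.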

Row | SMILES | activity change, negative = cytotoxicity
84 | COc1ccc(O)cc1 | -1.13%
85 | CCN(CC)C(=O)c1cccc(C)c1 | 2.72%
86 | CC(=O)Nc1ccccc1 | -4.85%
87 | O=C1C(c2[nH]c3ccccc3c2O)=Nc2ccccc21 | -2.77%
88 | CCCC(O)C(CC)CO (stereo not given) | -4.34%
89 | O=C1c2cccc(O)c2C(=O)c2c(O)cccc21 | -23%
90 | Cc1cc(=O)[nH]c(=S)[nH]1 | -2.21%
91 | CC(=O)Nc1ccc(C(=O)O)cc1 | -6.02%
92 | CCCCCCCC(=O)OCC(COC(=O)CCCCCCC)OC(=O)CCCCCCC | -1.73%
93 | O=C(O)CCCCC1CCSS1 (stereo not given) | -9.89%
94 | Cc1cc(C)nc(NS(=O)(=O)c2ccc(N)cc2)n1 | -2.28%
95 | CC1CC(OC(=O)c2ccccc2O)CC(C)(C)C1 (stereo not given) | 1.67%
96 | Cc1c(N(C)C)c(=O)n(-c2ccccc2)n1C | -1.43%
97 | O=C(c1ccccc1)C(O)c1ccccc1 (stereo not given) | -4.73%
98 | C=CCNC(N)=S | -10.7%
99 | FC(F)(F)C(Cl)Br (stereo not given) | 3.68%
100 | CC(=O)OCC(COC(C)=O)OC(C)=O | -1.26%
101 | Nc1ccc(S(=O)(=O)c2ccc(N)cc2)cc1 | -0.106%
102 | CC(=O)Nc1cccc(O)c1 | -1.31%
103 | CC(=O)NS(=O)(=O)c1ccc(N)cc1 | -15.6%
104 | CCCCCC(N)=O | -1.36%
105 | CCCCOC(=O)c1ccc(N)cc1 | -1.4%

From PubChem BioAssay (NCATS)
